In PubChem BioAssay:
Results filed as inconclusive are left out. Active and inactive are the calls of the source.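 Rule for the calls, unless noted: active = normalized viability below 100% at a tested concentration; inactive = the rest.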

How the values were obtained:
[1] = growth inhibition of DIPG glioma cells, dose response, cell-based, SU-DIPG-XVII, MIPE5.0, CellTiter-Glo, qHTS (AID 1347060; cut-off not given, nearly all actives have AC50 up to about 26 µM;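 for AC50: cells exposed to compound for 48 hours before viability readout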); details: SU-DIPG-XVII viability, CellTiter-Glo ATP luminescence
[2] = viability loss in pontine glioma line – cell-based, SU-DIPG-XXV, MIPE5.0, CellTiter-Glo, qHTS, dose response (AID 1347065; cut-off not given, nearly all actives have AC50 up to about 26 µM;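 note: cells exposed to compound for 48 hours before ATP readout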); details: CellTiter-Glo ATP luminescence
[3] = SU-DIPG-VI glioma cell viability, MIPE4.0 library, CellTiter-Glo luminescence, qHTS (AID 1347066; cut-off not given, nearly all actives have AC50 up to about 30 µM;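 note: cells exposed to compound for 48 hours before readout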); details: CellTiter-Glo ATP luminescence
[4] = modifiers of HSF1 nuclear foci, imaging, Selleck Cancer Library (AID 1347162; in the data active = plate-normalised HSF1 focus index below about 0.46); details: human cells, at 10 µM; SSMD: measured here: HSF1 foci SSMD mean; cell count: measured here: cell number; plate-normalised HSF1 focus index: stronger effect = lower value
[5] = ovarian cancer cell viability with rucaparib, profiling panel, oncology-focused library, rucaparib conditional (AID 1508598); details: patient-derived ovarian cancer cells, CellTiter-Glo viability, 144 h, stronger effect = lower value
[6] = JHH-DIPG-1 glioma cell viability, MIPE5.0 library, CellTiter-Glo luminescence, qHTS (AID 1347067; cut-off not given, nearly all actives have AC50 up to about 26 µM;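 note: cells exposed to compound for 48 hours before readout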); details: JHH-DIPG-1 glioma viability, CellTiter-Glo ATP luminescence
[7] = SU-DIPG-XXV glioma cell viability, MIPE5.0 library, qHTS (AID 1347068; cut-off not given, nearly all actives have IC50 up to about 30 µM)

C[C@@H](Oc1cc(-n2cnc3ccc(CN4CCN(C)CC4)cc32)sc1C(N)=O)c1ccccc1C(F)(F)F
1.17: SSMD [4]
active: AC50 [1] 0.0525 µM | AC50 [2] 0.0372 µM | AC50 [3] 18.7 µM | viability ([5]; at 0.000305 µM, OCI-C5x cells, with rucaparib 10 µM, 100% = cells with rucaparib alone) 99.2% | viability ([5]; at 0.000305 µM, OCI-C5x cells, without rucaparib) 88.3% | viability ([5]; at 0.000305 µM, OCI-P5x cells, with rucaparib 20 µM, 100% = cells with rucaparib alone) 87% | viability ([5]; at 0.000305 µM, OCI-P5x cells, without rucaparib) 33.3% | viability ([5]; at 0.00122 µM, OCI-C5x cells, with rucaparib 10 µM, 100% = cells with rucaparib alone) 92.1% | viability ([5]; at 0.00122 µM, OCI-C5x cells, without rucaparib) 72.7% | viability ([5]; at 0.00122 µM, OCI-P5x cells, with rucaparib 20 µM, 100% = cells with rucaparib alone) 73.8% | viability ([5]; at 0.00122 µM, OCI-P5x cells, without rucaparib) 22% | viability ([5]; at 0.00488 µM, OCI-C5x cells, with rucaparib 10 µM, 100% = cells with rucaparib alone) 76.5% | viability ([5]; at 0.00488 µM, OCI-C5x cells, without rucaparib) 44% | viability ([5]; at 0.00488 µM, OCI-P5x cells, with rucaparib 20 µM, 100% = cells with rucaparib alone) 73.2% | viability ([5]; at 0.00488 µM, OCI-P5x cells, without rucaparib) 18% | viability ([5]; at 0.0195 µM, OCI-C5x cells, with rucaparib 10 µM, 100% = cells with rucaparib alone) 46.7% | viability ([5]; at 0.0195 µM, OCI-C5x cells, without rucaparib) 33.6% | viability ([5]; at 0.0195 µM, OCI-P5x cells, with rucaparib 20 µM, 100% = cells with rucaparib alone) 62.1% | viability ([5]; at 0.0195 µM, OCI-P5x cells, without rucaparib) 13.6% | viability ([5]; at 0.0781 µM, OCI-C5x cells, with rucaparib 10 µM, 100% = cells with rucaparib alone) 41.7% | viability ([5]; at 0.0781 µM, OCI-C5x cells, without rucaparib) 30.9% | viability ([5]; at 0.0781 µM, OCI-P5x cells, with rucaparib 20 µM, 100% = cells with rucaparib alone) 62.6% | viability ([5]; at 0.0781 µM, OCI-P5x cells, without rucaparib) 15.3% | viability ([5]; at 0.313 µM, OCI-C5x cells, with rucaparib 10 µM, 100% = cells with rucaparib alone) 34.4% | viability ([5]; at 0.313 µM, OCI-C5x cells, without rucaparib) 22.2% | viability ([5]; at 0.313 µM, OCI-P5x cells, with rucaparib 20 µM, 100% = cells with rucaparib alone) 70.6% | viability ([5]; at 0.313 µM, OCI-P5x cells, without rucaparib) 13.4% | viability ([5]; at 1.25 µM, OCI-C5x cells, with rucaparib 10 µM, 100% = cells with rucaparib alone) 38.1% | viability ([5]; at 1.25 µM, OCI-C5x cells, without rucaparib) 28.8% | viability ([5]; at 1.25 µM, OCI-P5x cells, with rucaparib 20 µM, 100% = cells with rucaparib alone) 62.3% | viability ([5]; at 1.25 µM, OCI-P5x cells, without rucaparib) 15.1% | viability ([5]; at 5 µM, OCI-C5x cells, with rucaparib 10 µM, 100% = cells with rucaparib alone) 51.4% | viability ([5]; at 5 µM, OCI-C5x cells, without rucaparib) 3.97% | viability ([5]; at 5 µM, OCI-P5x cells, with rucaparib 20 µM, 100% = cells with rucaparib alone) 0.676% | viability ([5]; at 5 µM, OCI-P5x cells, without rucaparib) 11.4%
6420: cell count [4]
inactive: plate-normalised HSF1 focus index [4] 1.06

COc1c(C)cc(NC(=O)c2nn(Cc3ccc(F)cc3)c3c2CN(C(=O)c2ccc[nH]2)C[C@]3(C)C(N)=O)cc1C
inactive: outcome [1] | outcome [2] | outcome [6]

CO[C@@H]1C(N(C)C(=O)c2ccccc2)C[C@H]2O[C@]1(C)n1c3ccccc3c3c4c(c5c6ccccc6n2c5c31)C(=O)NC4=O (some centres not stated)
inactive: outcome [3]
active: AC50 [1] 0.934 µM | AC50 [2] 0.934 µM

Cc1nnc(C[C@@H]2C=C(c3ccc(Cl)cc3)c3ccccc3-n3c(C)nnc32)o1
active: AC50 [1] 26.3 µM | AC50 [2] 14.8 µM | AC50 [6] 18.6 µM

O=C([O-])C[O-].[Pt+2]
inactive: outcome [1] | outcome [2] | outcome [6] | outcome [7]

CC[C@@H](Oc1cccc(CN(CCCOc2ccc(OC)cc2)c2nc3ccccc3o2)c1)C(=O)O
inactive: outcome [1] | outcome [2] | outcome [6] | outcome [7]

O=C1OC2(CCC(C(=O)Nc3ccn(-c4ccccc4F)n3)CC2)c2cnccc21 (configuration not stated)
inactive: outcome [1] | outcome [2] | outcome [6] | outcome [7]

CN1CCN(C(=O)[C@H]2[C@@H](C(=O)O)[C@H]3CC[C@@H]2O3)CC1
inactive: outcome [1] | outcome [2] | outcome [6] | outcome [7]

CC(=O)N1CCN(c2ccc(NC(=O)Cc3cnc(-c4ccnc(F)c4)c(C)c3)nc2)CC1
inactive: outcome [1] | outcome [2] | outcome [6] | outcome [7]
